From PubChem BioAssay (NCATS)
Where “and” joins values, the source holds several entries; their conditions need not be identical. Equal values may be shown once. Results filed as inconclusive are left out. Calls of active or inactive are those of the source. Unless noted, calls follow the shape of the dose curve; as a rule, active = well fitted curve in the direction sought with a large enough effect; inconclusive = small, poorly fitted or top-dose-only effect, or another doubt; inactive = no such curve, though single readings can be large; an effect the other way counts as inactive or inconclusive.

How the values were obtained:
[1] = molecular target: Peroxisome proliferator-activated receptor alpha (Homo sapiens) (UniProt Q07869); test: qHTS assay for small molecule agonists of the peroxisome proliferator-activated receptor alpha (PPARalpha) signaling pathway (AID 651778); conditions: PathHunter PPARalpha complementation, chemiluminescence, 6 h; max response: stronger effect = higher value; also: potency is read from the fitted curve at half-maximal effect; as to max response: % of control where 0% means no effect
Method in brief: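 Chemiluminescence from complemented enzyme reported PPARalpha activation in cells after 6 hr of compound treatment at 37 C. The detection reagent was incubated for 60 min at room temperature, and compounds were scored as agonists.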

[2] = qHTS assay for small molecule agonists of the antioxidant response element (ARE) signaling pathway measured by Nrf2-dependant transcriptional activity - cell viability counter screen (AID 720653; active = well fitted curve in the direction sought with a large enough effect in the repeat runs; an effect the other way counts as inactive or inconclusive; also: % is scaled to controls: 0 for no effect and ±100 for the full control effect); conditions: ARE-bla HepG2 viability, CellTiter-Glo ATP luminescence, 16 h; stronger effect = lower value
Method in brief: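 Cytotoxicity counter screen: intracellular ATP quantified by CellTiter-Glo luminescence in the same ARE-bla HepG2 plates, after 16 h compound exposure and a 2 h beta-lactamase substrate step.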

[3] = qHTS Assay for Identifying Gametocytocidal Compounds (AID 743244); also: potency is read from the fitted curve at half-maximal effect;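 as to max response: % is scaled to controls: 0 for no effect and ±100 for the full control effect; actives lower the fluorescent signal which means gametocytes are killed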; conditions: P. falciparum 3D7 stage III-V gametocytes, alamarBlue, 72 h; max response: stronger effect = lower value
Method in brief: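 In this qHTS viability screen, late-stage 3D7 gametocytes are incubated with compound for 72 h, then with alamarBlue for 24 h; reduced resorufin fluorescence marks killing.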

[4] = qHTS assay for cell viability of HEK293 cells (AID 743288); conditions: ATP luminescence (CellTiter-Glo), 18 h; max response: stronger effect = lower value; also: nearly all actives have a fitted effect of over 50% in size; also: potency is read from the fitted curve at half-maximal effect; as to max response: % is scaled to controls: 0 for no effect and ±100 for the full control effect
Method in brief: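 Total intracellular ATP, measured with a luciferase-coupled reagent, indicates the number of viable HEK293 cells. Exposure to test chemicals lasts 18 h at 37 C in 1,536-well format at 2,000 cells/well.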

[5] = qHTS assay for cell viability of the p53RE-bla HCT-116 cell line (AID 743292); also: % is scaled to controls: 0 for no effect and ±100 for the full control effect; nearly all actives have a fitted effect of over 55% in size
Method in brief: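 Readout: CellTiter-Glo luminescence after 30 min RT. Treatment: compounds in DMSO, 16 h, 37 C. Cells: CellSensor p53RE-bla HCT-116, 4,000/well, preincubated 5 h.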

[6] = molecular target: Nuclear receptor ROR-gamma (Homo sapiens) (UniProt P51449); test: qHTS assay for small molecule antagonists of the retinoid-related orphan receptor gamma (ROR-gamma) signaling pathway (AID 651802); also: nearly all actives have a fitted effect of over 60% in size; also: potency is read from the fitted curve at half-maximal effect
Method in brief: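 CHO cells carrying TET-inducible ROR-gamma and an ROR response element–luciferase reporter were exposed to compound, then induced with doxycycline. After 16hr at 37C, luminescence was read; lower signal indicates antagonism.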

[7] = qHTS assay for small molecule antagonists of the retinoid-related orphan receptor gamma (ROR-gamma) signaling pathway - cell viability counter screen (AID 720652; active = well fitted curve in the direction sought with a large enough effect in the repeat runs; an effect the other way counts as inactive or inconclusive;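 also: compound exposure lasted 16 hr before ATP read; % is scaled to controls: 0 for no effect and ±100 for the full control effect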)
Method in brief: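 Counter screen in CHO cells carrying TET-inducible ROR-gamma and an ROR response element-luciferase reporter; cells plated 5 hr, compound pinned, doxycycline added, then 16 hr at 37 C. Viability read as intracellular ATP by CellTiter-Glo luminescence.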

[8] = qHTS profiling for inhibitors of Plasmodium falciparum (3D7) proliferation (AID 743322);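 also: infected erythrocytes exposed to compound for 72 h before lysis; 100% = DMSO vehicle wells and 0% = 0.29 µM artemisinin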; conditions: P. falciparum 3D7 proliferation; at 28.7 µM (top of the series)
Method in brief: (§1)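 Erythrocytes infected with P. falciparum (0.3% parasitemia, 2.5% hematocrit) incubated with compounds 72 h at 37 C, 5% CO2. Lysis with saponin/Triton buffer containing SYBR Green I, overnight at room temperature in the dark; DNA fluorescence (485/535 nm) normalised to 0.29 uM artemisinin and DMSO.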

[9] = qHTS profiling for inhibitors of Plasmodium falciparum (DD2) proliferation (AID 743323; call rule not given here); conditions: lower = more inhibition; at 28.7 µM (top of the series)
Method in brief: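 Parasite proliferation measured via DNA-dye fluorescence, as uninfected erythrocytes lack DNA. Cultures at 0.3% parasitemia and 2.5% hematocrit incubated 72 h with compound; signal scaled between vehicle and 0.29 uM artemisinin wells.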

[10] = qHTS profiling of the MIPE4 collection as inhibitors of Plasmodium falciparum (3D7) proliferation (AID 743344; call rule not given here;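 also: scaled between DMSO vehicle wells and 0.29 µM artemisinin as full inhibition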); conditions: P. falciparum 3D7 in erythrocytes, SYBR Green DNA fluorescence, 72 h; at 28.5 µM (top of the series)
Method in brief: as §1

[11] = molecular target: Arylsulfatase A (Homo sapiens) (UniProt P15289); test: qHTS screen for enhancers of Arylsulfatase A (ASA1): LOPAC Validation Assay (AID 720538); also: 0% is about no effect
Method in brief: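 Enhancer assay in patient-derived MLD fibroblasts carrying ASA-I179S: 48 h compound exposure at 37 C, then 14 h room-temperature pNCS turnover (0.5 mM final) in lysis buffer. Read by fluorescence at 525/598 nm after NaOH stop.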

[12] = molecular target: T1, Hexokinase-4 (Homo sapiens) + Glucokinase regulatory protein (Homo sapiens) (UniProt P35557+Q14397); test: qHTS assay for inhibitors of recombinant human GCK-GKRP interaction: Diaphorase-coupled assay (AID 743205)
Method in brief: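 A kinetic fluorescence read (Ex 525/Em 590 nm, every minute for 30 minutes) tracked resorufin from a G6PDH-diaphorase coupled GCK reaction. It contained 10 nM GST-GCK, 10 nM FLAG-GKRP, 5 mM glucose, 0.4 mM ATP in Hepes pH 7.6. Normalized to with/without-enzyme DMSO controls.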

[13] = qHTS for compounds that reverse cellular toxicity of Amyloid beta (A-beta) peptide in yeast: LOPAC Validation Assay (AID 720559);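 also: plate controls were DMSO for no effect and equimolar ferric chloride plus clioquinol rescue for full effect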
Method in brief: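 Rescue of A-beta toxicity was scored as yeast growth by 600 nm absorbance after 48 hr at 30 C with compound. Normalization used DMSO (negative) and equimolar ferric chloride plus clioquinol (positive).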

[14] = qHTS for Activators of Parkin Expression: LOPAC Validation Assay (NLuc Reporter) (AID 720572;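 also: 0% = DMSO and 100% = positive control compound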)
Method in brief: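 Parkin promoter-driven FLuc/NLuc neuronal reporter cells; 24 h plating, 7-pt dose response, 24 h at 37 C/5% CO2; FLuc then NanoLuc reagent, 10 min each, luminescence; DMSO/positive control normalized.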

[15] = qHTS for Activators of Parkin Expression: LOPAC Validation Assay (FLuc Reporter) (AID 720573;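 also: 0% = DMSO and 100% = positive control compounds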)
Method in brief: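 FLuc signal from Parkin-promoter coincidence reporter neuronal cells, normalized to DMSO and positive control (100%). Cells (1,500/well) pre-incubated 24 h, then exposed to LOPAC compounds in 7-point dose response for 24 h at 37 C, 5% CO2.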

[16] = molecular target: T1, Hexokinase-4 (Homo sapiens) + Glucokinase regulatory protein (Homo sapiens); test: qHTS assay for inhibitors of recombinant human GCK-GKRP interaction: ADP-Glo assay (AID 743206);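 also: plate controls were DMSO plus enzyme for no effect and no enzyme for full effect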
Method in brief: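 GST-GCK and FLAG-GKRP (15 nM each in the dispensed mix, with 2 uM S6P) react with 0.4 mM ATP and 5 mM glucose (final) in Hepes pH 7.6 for 60 min at room temperature. ADP is measured by ADP-Glo luminescence.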

[17] = molecular target: T1, Hexokinase-4 (Homo sapiens) + Glucokinase regulatory protein (Homo sapiens); test: qHTS assay for inhibitors of recombinant human GCK-GKRP interaction: HTRF assay (AID 743207);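 also: 0% = DMSO with GCK present and -100% = DMSO wells lacking GCK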
Method in brief: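 After 60 min equilibration at room temperature with anti-FLAG XL665 and anti-GST antibodies, FRET ratio (665/615 nm, excitation 320 nm) was read. Proteins: GST-GCK and FLAG-GKRP, each 5 nM, plus 2 uM S6P, pH 7.1 buffer; GCK-free wells define minimum signal.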

Sequence of Peroxisome proliferator-activated receptor alpha (Homo sapiens) (Q07869 whole entry, looked up): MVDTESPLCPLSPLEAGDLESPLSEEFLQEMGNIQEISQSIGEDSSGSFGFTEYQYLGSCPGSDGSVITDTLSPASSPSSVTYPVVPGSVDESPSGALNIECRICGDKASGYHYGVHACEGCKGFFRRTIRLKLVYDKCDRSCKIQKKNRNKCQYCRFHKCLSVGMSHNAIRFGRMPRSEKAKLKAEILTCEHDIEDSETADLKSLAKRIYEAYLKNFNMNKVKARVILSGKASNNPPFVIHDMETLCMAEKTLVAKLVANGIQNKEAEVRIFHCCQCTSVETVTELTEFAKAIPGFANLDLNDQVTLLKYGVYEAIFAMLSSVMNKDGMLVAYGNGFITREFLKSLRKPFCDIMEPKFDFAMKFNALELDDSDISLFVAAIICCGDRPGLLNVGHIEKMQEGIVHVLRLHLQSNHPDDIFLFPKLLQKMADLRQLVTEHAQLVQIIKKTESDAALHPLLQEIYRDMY
Sequence of Arylsulfatase A (Homo sapiens) (P15289 whole entry, looked up): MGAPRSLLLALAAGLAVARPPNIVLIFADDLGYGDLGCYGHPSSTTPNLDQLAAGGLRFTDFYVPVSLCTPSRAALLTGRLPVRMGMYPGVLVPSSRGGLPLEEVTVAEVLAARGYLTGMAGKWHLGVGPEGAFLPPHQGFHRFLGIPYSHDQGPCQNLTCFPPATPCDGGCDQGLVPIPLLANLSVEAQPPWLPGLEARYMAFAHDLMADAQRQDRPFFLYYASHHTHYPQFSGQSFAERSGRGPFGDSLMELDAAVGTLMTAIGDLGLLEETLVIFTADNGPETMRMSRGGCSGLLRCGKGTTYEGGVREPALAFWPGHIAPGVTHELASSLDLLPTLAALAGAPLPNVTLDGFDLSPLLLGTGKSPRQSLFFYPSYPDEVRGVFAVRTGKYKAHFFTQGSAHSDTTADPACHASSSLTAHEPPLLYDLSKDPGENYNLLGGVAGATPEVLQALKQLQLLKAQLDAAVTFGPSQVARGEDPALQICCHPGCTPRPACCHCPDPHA
Sequence of Nuclear receptor ROR-gamma (Homo sapiens) (P51449 whole entry, looked up): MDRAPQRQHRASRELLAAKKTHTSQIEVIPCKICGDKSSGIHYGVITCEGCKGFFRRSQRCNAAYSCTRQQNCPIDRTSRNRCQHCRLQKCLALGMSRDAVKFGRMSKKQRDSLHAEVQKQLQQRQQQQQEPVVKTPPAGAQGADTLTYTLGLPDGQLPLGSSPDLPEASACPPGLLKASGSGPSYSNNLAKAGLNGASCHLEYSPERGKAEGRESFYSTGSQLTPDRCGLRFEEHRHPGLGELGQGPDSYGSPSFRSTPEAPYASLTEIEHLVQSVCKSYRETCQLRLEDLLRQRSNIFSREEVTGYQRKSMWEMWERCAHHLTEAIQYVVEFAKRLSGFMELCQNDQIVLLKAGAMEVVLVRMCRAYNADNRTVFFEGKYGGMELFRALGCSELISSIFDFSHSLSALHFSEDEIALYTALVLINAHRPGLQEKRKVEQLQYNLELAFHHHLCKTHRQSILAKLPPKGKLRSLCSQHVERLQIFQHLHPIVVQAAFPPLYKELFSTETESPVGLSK
T1 sequence (P35557 whole entry, looked up): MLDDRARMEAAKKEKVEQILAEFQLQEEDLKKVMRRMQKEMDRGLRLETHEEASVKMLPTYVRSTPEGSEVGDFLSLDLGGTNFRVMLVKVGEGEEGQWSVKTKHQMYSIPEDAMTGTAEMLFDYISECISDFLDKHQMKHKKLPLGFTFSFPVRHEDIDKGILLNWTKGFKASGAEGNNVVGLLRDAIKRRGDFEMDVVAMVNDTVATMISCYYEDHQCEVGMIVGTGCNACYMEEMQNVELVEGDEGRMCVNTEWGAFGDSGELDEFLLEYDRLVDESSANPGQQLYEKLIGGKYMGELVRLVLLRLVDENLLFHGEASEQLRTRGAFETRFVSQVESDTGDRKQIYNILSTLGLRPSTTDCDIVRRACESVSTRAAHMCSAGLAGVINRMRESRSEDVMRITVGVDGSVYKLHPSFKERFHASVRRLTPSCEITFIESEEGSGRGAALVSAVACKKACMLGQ
T1 sequence (Q14397 whole entry, looked up): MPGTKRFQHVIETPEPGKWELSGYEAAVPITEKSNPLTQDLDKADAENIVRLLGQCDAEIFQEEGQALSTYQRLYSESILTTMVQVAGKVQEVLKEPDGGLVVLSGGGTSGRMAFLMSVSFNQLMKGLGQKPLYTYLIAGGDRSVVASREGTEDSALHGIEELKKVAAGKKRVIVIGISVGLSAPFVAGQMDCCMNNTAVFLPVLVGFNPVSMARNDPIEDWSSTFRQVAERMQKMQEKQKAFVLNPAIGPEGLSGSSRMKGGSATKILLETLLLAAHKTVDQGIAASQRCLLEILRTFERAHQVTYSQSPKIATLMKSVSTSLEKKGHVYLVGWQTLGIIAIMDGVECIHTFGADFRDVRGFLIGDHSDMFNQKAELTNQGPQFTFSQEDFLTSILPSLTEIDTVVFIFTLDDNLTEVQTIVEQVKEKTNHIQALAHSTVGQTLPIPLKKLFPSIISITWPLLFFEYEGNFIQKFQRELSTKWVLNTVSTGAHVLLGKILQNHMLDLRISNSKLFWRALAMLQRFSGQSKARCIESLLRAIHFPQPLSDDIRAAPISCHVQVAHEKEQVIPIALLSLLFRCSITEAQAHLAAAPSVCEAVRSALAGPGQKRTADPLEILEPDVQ

SMILES: CCC(=O)O[C@H]1CC[C@H]2[C@@H]3CCC4=CC(=O)CC[C@]4(C)[C@H]3CC[C@]12C
- max response [1]: -1.43% (inactive)
- max response [2]: -2.38% (inactive)
- max response [3]: 11.3% (inactive)
- max response [4]: -26.1% (inactive)
- outcome [5]: inactive

SMILES: CCCCCCCCCCCCCCCC[n+]1ccccc1
- Potency [6]: 1.19 µM (active)
- Potency [3]: 7.08 µM (active)

SMILES: CCNc1nc(Cl)nc(NCC)n1
- max response [1]: -1.73% (inactive)
- max response [2]: 2.17% (inactive)
- max response [3]: 2.85% (inactive)
- max response [4]: -8% (inactive)
- outcome [5]: inactive

SMILES: C[C@@H]1C[C@@H]([C@H](O)CC2CC(=O)NC(=O)C2)C(=O)[C@@H](C)C1
- max response [1]: -1.34% (inactive) and -7.61% (inactive) and -0.958% (inactive)
- Potency [6]: 150 nM (active) and 237 nM (active)
- Potency [7]: inactive
- max response [2]: 15.1% (inactive) and 0.954% (inactive) and 3.58% (inactive)
- Potency [3]: 2.82 µM (active)
- Potency [4]: 0.126 µM (active)
- outcome [5]: inactive
- remaining parasite growth % (stronger effect = lower value) [8]: -0.0842%
- activity, percent of control [9]: 0.342%
- parasite growth, % of DMSO control [10]: 5.16%

SMILES: CCOC(=O)Nc1ccc(NCc2ccc(F)cc2)nc1N
- Potency [11]: inactive
- outcome [12]: inactive
- Potency [3]: 3.55 µM (active)
- parasite growth, % of DMSO control [10]: 40.6%

SMILES: N#Cc1nn(-c2c(Cl)cc(C(F)(F)F)cc2Cl)c(N)c1S(=O)C(F)(F)F (stereo unspecified)
- max response [1]: -0.478% (inactive)
- max response [2]: -35.8% (inactive)
- max response [3]: 6.82% (inactive)
- max response [4]: -24.4% (inactive)
- outcome [5]: inactive

SMILES: COP(=O)(OC)C(O)C(Cl)(Cl)Cl (stereo unspecified)
- max response [1]: -2.06% (inactive)
- max response [2]: -9.64% (inactive)
- max response [4]: -19.1% (inactive)
- outcome [5]: inactive

SMILES: Oc1ccc(Cl)cc1Cc1cc(Cl)ccc1O
- max response [1]: 4.36% (inactive)
- max response [2]: -12% (inactive)

SMILES: COC(=O)C1=CCCN(C)C1
- Potency [11]: inactive
- outcome [13]: inactive
- Potency [14]: inactive
- outcome [15]: inactive
- outcome [12]: inactive
- outcome [16]: inactive
- outcome [17]: inactive
- max response [3]: 7.57% (inactive) and 6.37% (inactive)
- parasite growth, % of DMSO control [10]: 75.8%

SMILES: COP(=S)(OC)Oc1ccc(Sc2ccc(OP(=S)(OC)OC)cc2)cc1
- max response [1]: 7.57% (inactive)
- max response [2]: -17.2% (inactive)
- max response [3]: 1.05% (inactive)
- max response [4]: -12.2% (inactive)
- outcome [5]: inactive

SMILES: Cc1ccc(N=CN(C)C=Nc2ccc(C)cc2C)c(C)c1
- max response [2]: -11.3% (inactive)
- max response [3]: 9.43% (inactive)
- max response [4]: -16.1% (inactive)
- outcome [5]: inactive

SMILES: CC(=O)[C@@]1(O)CC[C@H]2[C@@H]3CCC4=CC(=O)CC[C@]4(C)[C@H]3CC[C@@]21C
- Potency [11]: inactive

SMILES: NC(N)=NC(=O)c1nc(Cl)c(N)nc1N
- Potency [11]: inactive
- max response [3]: 25% (inactive)
- parasite growth, % of DMSO control [10]: 116%

SMILES: CCOP(=S)(OCC)O/N=C(\C#N)c1ccccc1
- max response [1]: -3.05% (inactive)
- max response [2]: 4.22% (inactive)
- max response [3]: -3.66% (inactive)
- max response [4]: -1.29% (inactive)
- outcome [5]: inactive

SMILES: CC[n+]1c(-c2ccccc2)c2cc(N)ccc2c2ccc(N)cc21
- max response [1]: -2.33% (inactive)
- Potency [6]: inactive
- Potency [7]: inactive
- max response [2]: -16.8% (inactive)
- Potency [3]: 1.41 µM (active) and 6.31 µM (active)
- outcome [5]: inactive

SMILES: Oc1c(Br)cc(Br)cc1Br
- Potency [1]: 39.8 µM (active) and 35.5 µM (active)
- Potency [7]: inactive
- max response [2]: -5.17% (inactive) and -2.6% (inactive)
- max response [3]: -0.35% (inactive)
- max response [4]: -15.1% (inactive) and -2.12% (inactive)
- outcome [5]: inactive

SMILES: CNC(=O)Oc1cccc2ccccc12
- max response [1]: -0.498% (inactive) and -1.3% (inactive)
- Potency [6]: inactive
- Potency [7]: inactive
- max response [2]: 6.76% (inactive) and -21.4% (inactive)
- Potency [3]: 35.5 µM (active)
- max response [4]: -4.95% (inactive) and -11.8% (inactive)
- outcome [5]: inactive

SMILES: Oc1ccc(Cl)cc1Sc1cc(Cl)ccc1O
- Potency [6]: 15 µM (active)

SMILES: Brc1c(NC2=NCCN2)ccc2nccnc12
- Potency [11]: inactive

SMILES: CNC(=O)Oc1ccc2c(c1)[C@]1(C)CCN(C)[C@@H]1N2C
- outcome [12]: inactive
